# Measured values: PubChem BioAssay (NCI)
# Compounds without any hit were thinned out: in the full panel of roughly 79,000, 15% have a hit. Unmarked numbers belong to inactive results. Calls of active or inactive are those of the source. Cut-off read from the data, not from the text of the source: active = growth inhibition above about 70%; inactive = the rest.
# Assays:
# [1] = NCI Yeast Anticancer Drug Screen. Data for the wt1 strain (AID 149);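 note: 0% = growth of vehicle-treated wt1 cultures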; conditions: S. cerevisiae wt1 strain (SPY 50644) growth inhibition, hits give high values
# In short: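 wt1 strain grown with compound or vehicle; inhibition taken from the growth difference.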
# [2] = NCI Yeast Anticancer Drug Screen. Data for the rad50EPP+ strain (AID 151);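 note: 0% = growth of vehicle-treated control cultures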; conditions: S. cerevisiae rad50 mutant strain, hits give high values
# In short: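 Strain rad50EPP+; compound exposure; % growth inhibition vs vehicle.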
# [3] = NCI Yeast Anticancer Drug Screen. Data for the mgt1 strain (AID 153); conditions: S. cerevisiae mgt1 mutant growth inhibition, hits give high values
# In short: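 Read-out: yeast growth inhibition vs vehicle control. Strain mgt1, drawn from a panel altered in DNA damage repair or cell cycle control.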
# [4] = NCI Yeast Anticancer Drug Screen. Data for the rad50 strain (AID 155);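 note: 0% = growth of vehicle-only cultures of the same strain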; conditions: S. cerevisiae rad50 strain growth inhibition, hits give high values
# In short: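 DNA repair mutant yeast, compound exposure, growth read-out; inhibition is taken relative to vehicle.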
# [5] = NCI Yeast Anticancer Drug Screen. Data for the mec2-1 strain (AID 157); conditions: S. cerevisiae mec2-1 strain, hits give high values
# In short: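 Cells of the genetically defined mec2-1 yeast strain are incubated with test compound. Inhibition of growth is calculated against vehicle-treated controls.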
# [6] = NCI Yeast Anticancer Drug Screen. Data for the rad14 strain (AID 159);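 note: 0% = growth of vehicle-treated control cultures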; conditions: S. cerevisiae rad14 strain growth inhibition, hits give high values
# In short: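 DNA repair-defective yeast, compound-exposed; % growth inhibition derived by comparison with vehicle-treated controls.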
# [7] = NCI Yeast Anticancer Drug Screen. Data for the sgs1 mgt1 strain (AID 161);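 note: 0% = growth of cultures given vehicle only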; conditions: S. cerevisiae sgs1 mgt1 strain, hits give high values
# In short: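 Inhibition of yeast growth, normalised to vehicle-treated controls, is reported for a strain bearing genetic alterations in DNA damage repair.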
# [8] = NCI Yeast Anticancer Drug Screen. Data for the CLN2oe strain (AID 163);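 note: 0% = growth of vehicle-only control cultures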; conditions: S. cerevisiae CLN2oe strain, hits give high values
# In short: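 Strain altered in cell-cycle control, incubated with compound; growth compared to solvent-treated controls.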
# [9] = NCI Yeast Anticancer Drug Screen. Data for the cln2 rad14 strain (AID 165);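 note: 0% = growth equal to vehicle treated cultures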; conditions: S. cerevisiae cln2 rad14 strain, hits give high values
# In short: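 The screen exposed genetically defined yeast (cln2 rad14) to test compounds and scored growth inhibition relative to vehicle-treated controls.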
# [10] = NCI Yeast Anticancer Drug Screen. Data for the bub3 strain (AID 167); conditions: S. cerevisiae bub3 mutant strain, hits give high values
# In short: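 In this screen, a yeast mutant lacking normal mitotic checkpoint function is challenged with compound. Relative growth versus vehicle gives the inhibition value.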
# [11] = NCI Yeast Anticancer Drug Screen. Data for the wt2 strain (AID 169);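 note: 0% = growth of vehicle-treated yeast cultures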; conditions: S. cerevisiae wt2 strain growth inhibition, hits give high values
# In short: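 Steps: yeast strain treated with compound; growth recorded; inhibition calculated relative to cultures given vehicle alone.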
# [12] = NCI Yeast Anticancer Drug Screen. Data for the mlh1 strain (AID 171);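 note: 0% = growth of vehicle-treated control cultures of the same strain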; conditions: S. cerevisiae mlh1 strain growth inhibition, hits give high values
# In short: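 Yeast screen: mutant strain plus compound, growth scored against vehicle control wells.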
# [13] = NCI Yeast Anticancer Drug Screen. Data for the sgs1 strain (AID 173);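 note: 0% = growth of vehicle-only control cultures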; conditions: S. cerevisiae sgs1 mutant, hits give high values
# In short: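 Inhibition of yeast growth served as the measure. The mutant strain was treated with each compound, and growth was normalised to cultures receiving vehicle alone.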
# [14] = NCI Yeast Anticancer Drug Screen. Data for the mlh1 rad18 strain (AID 175); conditions: S. cerevisiae mlh1 rad18 strain growth inhibition, hits give high values
# In short: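 Compound-treated yeast growth, normalised to vehicle controls. Strain bears defined DNA repair mutations.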
# [15] = NCI Yeast Anticancer Drug Screen. Data for the rad18 strain (AID 177); conditions: S. cerevisiae rad18 mutant growth inhibition, hits give high values
# In short: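 Inhibition values reflect reduced yeast growth compared with vehicle-treated controls, using a strain engineered with a DNA damage repair defect.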
# [16] = at 5.0 µM (retest, dose inferred, filed as 0.5)
# [17] = at 50.0 µM (retest, dose inferred, filed as 5.0)
smiles,measurement,setting,value
O=C(Cc1ccccc1F)NC1=C(Cl)C(=O)c2ccccc2C1=O,growth inhibition,[1]; at 1.2 µM,1%
same,growth inhibition,[1]; at 3.7 µM,0%
same,growth inhibition,[1]; at 11.0 µM,0%
same,growth inhibition,[1]; at 33.0 µM,9%
same,growth inhibition,[1]; at 100.0 µM,17%
same,growth inhibition,[2]; at 1.2 µM,40%
same,growth inhibition,[2]; at 3.7 µM,43%
same,growth inhibition,[2]; at 11.0 µM,51%
same,growth inhibition,[2]; at 33.0 µM,48%
same,growth inhibition,[2]; at 100.0 µM,59%
same,growth inhibition,[3]; at 1.2 µM,-2%
same,growth inhibition,[3]; at 3.7 µM,11%
same,growth inhibition,[3]; at 11.0 µM,8%
same,growth inhibition,[3]; at 33.0 µM,3%
same,growth inhibition,[3]; at 100.0 µM,14%
same,growth inhibition,[4]; at 1.2 µM,20%
same,growth inhibition,[4]; at 3.7 µM,26%
same,growth inhibition,[4]; [16],14%
same,growth inhibition,[4]; at 11.0 µM,13%
same,growth inhibition,[4]; at 33.0 µM,22%
same,growth inhibition,[4]; [17],4%
same,growth inhibition,[4]; at 50.0 µM,30.8%
same,growth inhibition,[4]; at 100.0 µM,37%
same,growth inhibition,[5]; at 1.2 µM,41%
same,growth inhibition,[5]; at 3.7 µM,45%
same,growth inhibition,[5]; [16],-16%
same,growth inhibition,[5]; at 11.0 µM,46%
same,growth inhibition,[5]; at 33.0 µM,55%
same,growth inhibition,[5]; [17],50%
same,growth inhibition,[5]; at 50.0 µM,-14.2%
same,growth inhibition,[5]; at 100.0 µM,69%
same,growth inhibition,[6]; at 1.2 µM,-26%
same,growth inhibition,[6]; at 3.7 µM,-12%
same,growth inhibition,[6]; at 11.0 µM,-8%
same,growth inhibition,[6]; at 33.0 µM,19%
same,growth inhibition,[6]; at 100.0 µM,38%
same,growth inhibition,[7]; [16],1%
same,growth inhibition,[7]; [17],54%
same,growth inhibition,[7]; at 50.0 µM,11.4%
same,growth inhibition,[8]; at 1.2 µM,1%
same,growth inhibition,[8]; at 3.7 µM,18%
same,growth inhibition,[8]; at 11.0 µM,19%
same,growth inhibition,[8]; at 33.0 µM,-1%
same,growth inhibition,[8]; at 100.0 µM,27%
same,growth inhibition,[9]; [16],33%
same,growth inhibition,[9]; [17],45%
same,growth inhibition,[9]; at 50.0 µM,24.3%
same,growth inhibition,[10]; at 1.2 µM,14%
same,growth inhibition,[10]; at 3.7 µM,17%
same,growth inhibition,[10]; [16],-6%
same,growth inhibition,[10]; at 11.0 µM,27%
same,growth inhibition,[10]; at 33.0 µM,47%
same,growth inhibition,[10]; [17],70% (active)
same,growth inhibition,[10]; at 50.0 µM,54%
same,growth inhibition,[10]; at 100.0 µM,73% (active)
same,growth inhibition,[11]; at 1.2 µM,-9%
same,growth inhibition,[11]; at 3.7 µM,3%
same,growth inhibition,[11]; at 11.0 µM,-8%
same,growth inhibition,[11]; at 33.0 µM,-1%
same,growth inhibition,[11]; at 100.0 µM,-4%
same,growth inhibition,[12]; at 1.2 µM,-2%
same,growth inhibition,[12]; at 3.7 µM,11%
same,growth inhibition,[12]; at 11.0 µM,8%
same,growth inhibition,[12]; at 33.0 µM,3%
same,growth inhibition,[12]; at 100.0 µM,14%
same,growth inhibition,[13]; at 1.2 µM,39%
same,growth inhibition,[13]; at 3.7 µM,35%
same,growth inhibition,[13]; at 11.0 µM,41%
same,growth inhibition,[13]; at 33.0 µM,59%
same,growth inhibition,[13]; at 100.0 µM,58%
same,growth inhibition,[14]; [16],20%
same,growth inhibition,[14]; [17],28%
same,growth inhibition,[14]; at 50.0 µM,-1.75%
same,growth inhibition,[15]; at 1.2 µM,29%
same,growth inhibition,[15]; at 3.7 µM,6%
same,growth inhibition,[15]; at 11.0 µM,25%
same,growth inhibition,[15]; at 33.0 µM,34%
same,growth inhibition,[15]; at 100.0 µM,40%
S=C1NC2=C(CSC/C2=C\c2ccc(Cl)cc2)C(c2ccc(Cl)cc2)N1 (stereo unspecified),growth inhibition,[1]; at 1.2 µM,8%
same,growth inhibition,[1]; at 3.7 µM,19%
same,growth inhibition,[1]; at 11.0 µM,24%
same,growth inhibition,[1]; at 33.0 µM,61%
same,growth inhibition,[1]; at 100.0 µM,76% (active)
same,growth inhibition,[2]; at 1.2 µM,-3%
same,growth inhibition,[2]; at 3.7 µM,12%
same,growth inhibition,[2]; at 11.0 µM,12%
same,growth inhibition,[2]; at 33.0 µM,16%
same,growth inhibition,[2]; at 100.0 µM,9%
same,growth inhibition,[3]; at 1.2 µM,29%
same,growth inhibition,[3]; at 3.7 µM,31%
same,growth inhibition,[3]; at 11.0 µM,44%
same,growth inhibition,[3]; at 33.0 µM,72% (active)
same,growth inhibition,[3]; at 100.0 µM,82% (active)
same,growth inhibition,[4]; at 1.2 µM,20%
same,growth inhibition,[4]; at 3.7 µM,42%
same,growth inhibition,[4]; [16],-9%
same,growth inhibition,[4]; at 11.0 µM,56%
same,growth inhibition,[4]; at 33.0 µM,74% (active)
same,growth inhibition,[4]; [17],94% (active)
same,growth inhibition,[4]; at 50.0 µM,92.9% (active)
same,growth inhibition,[4]; at 100.0 µM,71% (active)
same,growth inhibition,[5]; at 1.2 µM,0%
same,growth inhibition,[5]; at 3.7 µM,-1%
same,growth inhibition,[5]; [16],5%
same,growth inhibition,[5]; at 11.0 µM,24%
same,growth inhibition,[5]; at 33.0 µM,61%
same,growth inhibition,[5]; [17],95% (active)
same,growth inhibition,[5]; at 50.0 µM,83.7% (active)
same,growth inhibition,[5]; at 100.0 µM,77% (active)
same,growth inhibition,[6]; at 1.2 µM,11%
same,growth inhibition,[6]; at 3.7 µM,26%
same,growth inhibition,[6]; at 11.0 µM,38%
same,growth inhibition,[6]; at 33.0 µM,71% (active)
same,growth inhibition,[6]; at 100.0 µM,74% (active)
same,growth inhibition,[7]; [16],6%
same,growth inhibition,[7]; [17],92% (active)
same,growth inhibition,[7]; at 50.0 µM,96.5% (active)
same,growth inhibition,[8]; at 1.2 µM,-14%
same,growth inhibition,[8]; at 3.7 µM,14%
same,growth inhibition,[8]; at 11.0 µM,28%
same,growth inhibition,[8]; at 33.0 µM,44%
same,growth inhibition,[8]; at 100.0 µM,71% (active)
same,growth inhibition,[9]; [16],11%
same,growth inhibition,[9]; [17],92% (active)
same,growth inhibition,[9]; at 50.0 µM,95.2% (active)
same,growth inhibition,[10]; at 1.2 µM,-39%
same,growth inhibition,[10]; at 3.7 µM,-7%
same,growth inhibition,[10]; [16],-7%
same,growth inhibition,[10]; at 11.0 µM,16%
same,growth inhibition,[10]; at 33.0 µM,56%
same,growth inhibition,[10]; [17],96% (active)
same,growth inhibition,[10]; at 50.0 µM,94.8% (active)
same,growth inhibition,[10]; at 100.0 µM,77% (active)
same,growth inhibition,[11]; at 1.2 µM,25%
same,growth inhibition,[11]; at 3.7 µM,31%
same,growth inhibition,[11]; at 11.0 µM,39%
same,growth inhibition,[11]; at 33.0 µM,68%
same,growth inhibition,[11]; at 100.0 µM,83% (active)
same,growth inhibition,[12]; at 1.2 µM,3%
same,growth inhibition,[12]; at 3.7 µM,26%
same,growth inhibition,[12]; at 11.0 µM,46%
same,growth inhibition,[12]; at 33.0 µM,72% (active)
same,growth inhibition,[12]; at 100.0 µM,75% (active)
same,growth inhibition,[13]; at 1.2 µM,42%
same,growth inhibition,[13]; at 3.7 µM,45%
same,growth inhibition,[13]; at 11.0 µM,66%
same,growth inhibition,[13]; at 33.0 µM,84% (active)
same,growth inhibition,[13]; at 100.0 µM,87% (active)
same,growth inhibition,[14]; [16],16%
same,growth inhibition,[14]; [17],96% (active)
same,growth inhibition,[14]; at 50.0 µM,90.7% (active)
same,growth inhibition,[15]; at 1.2 µM,15%
same,growth inhibition,[15]; at 3.7 µM,25%
same,growth inhibition,[15]; at 11.0 µM,28%
same,growth inhibition,[15]; at 33.0 µM,63%
same,growth inhibition,[15]; at 100.0 µM,73% (active)
